The values below come from paper PMC5700166.

For this test, the target named is T1, GST-Co-NF-kB (Capsaspora owczarzaki, UniProt F1ARL5 200-546).
T1 sequence: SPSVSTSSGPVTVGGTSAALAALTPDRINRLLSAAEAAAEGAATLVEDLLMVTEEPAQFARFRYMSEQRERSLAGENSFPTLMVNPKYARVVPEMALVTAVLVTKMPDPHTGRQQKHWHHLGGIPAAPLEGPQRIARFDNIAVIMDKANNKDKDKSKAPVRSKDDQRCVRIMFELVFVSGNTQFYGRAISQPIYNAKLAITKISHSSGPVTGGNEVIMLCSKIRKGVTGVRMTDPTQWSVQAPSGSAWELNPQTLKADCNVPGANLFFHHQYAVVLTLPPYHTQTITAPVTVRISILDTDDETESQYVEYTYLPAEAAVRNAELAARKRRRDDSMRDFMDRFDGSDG
As to the kind of experiment: protein-binding microarray (PBM); PBM: ~300 nM protein, 6 mM HEPES pH 7.8, 80 mM KCl, 0.5 mM EDTA, 0.5 mM EGTA, 6% glycerol, 35 ng/ul poly-dIdC, 1% milk, 1 h, room temperature; Ap Aiptasia and Nv Nematostella (sea anemones) / Co Capsaspora / Aq Amphimedon (sponge) / Dm Drosophila / Hu human; RHD is the Rel homology domain; high values mean tight binding. The conditions noted are these: dsDNA, one strand shown.
“CCGATTAACATCAAAATTTTCCCTGATGTTAATCGGGTCTTGATTCGCTTGACGCTGCTG” came in with a binding signal of 6.32 z-score.

The sequence “CCGATTAACATCAAGTTTTCCCCTGATGTTAATCGGGTCTTGATTCGCTTGACGCTGCTG” came in with a binding signal of 10.3 z-score.

The sequence “CCGATTAACATCAAGGGAAATTCTGATGTTAATCGGGTCTTGATTCGCTTGACGCTGCTG” returned a binding signal of 4.57 z-score.

Sequence “CCGATTAACATCAAATTCCCACATGATGTTAATCGGGTCTTGATTCGCTTGACGCTGCTG” showed a binding signal of 3.33 z-score.

“CCGATTAACATCAATGGGATTTCTGATGTTAATCGGGTCTTGATTCGCTTGACGCTGCTG” had a binding signal of 1.38 z-score.

“CCGATTAACATCAAGGGGGTATCTGATGTTAATCGGGTCTTGATTCGCTTGACGCTGCTG” registered a binding signal of 3.26 z-score.

Turning to “CCGATTAACATCAAAATTCCCTATGATGTTAATCGGGTCTTGATTCGCTTGACGCTGCTG”, the binding signal was found to be 3.27 z-score.

The sequence “CCGATTAACATCAGAAGTGGGAATGATGTTAATCGGGTCTTGATTCGCTTGACGCTGCTG” yielded a binding signal of 2.78 z-score.

In the case of “CCGATTAACATCAGGGGGAACCATGATGTTAATCGGGTCTTGATTCGCTTGACGCTGCTG”, the binding signal was determined as 8.58 z-score.

“CCGATTAACATCAAGGTTTCCCCTGATGTTAATCGGGTCTTGATTCGCTTGACGCTGCTG”: the binding signal stood at 8.15 z-score.

In the case of “CCGATTAACATCAGGGAATAACCTGATGTTAATCGGGTCTTGATTCGCTTGACGCTGCTG”, the binding signal is 2.13 z-score.

“CCGATTAACATCAGTATTTCCCATGATGTTAATCGGGTCTTGATTCGCTTGACGCTGCTG” returned a binding signal of 3.66 z-score.

Turning to “CCGATTAACATCAGGGGATTCGATGATGTTAATCGGGTCTTGATTCGCTTGACGCTGCTG”, the binding signal worked out at 2.24 z-score.

With “CCGATTAACATCATGGGGAAAAATGATGTTAATCGGGTCTTGATTCGCTTGACGCTGCTG”, the binding signal came out at 9.78 z-score.

In turn, “CCGATTAACATCAACATTCCCCCTGATGTTAATCGGGTCTTGATTCGCTTGACGCTGCTG” came in with a binding signal of 9.34 z-score.

As to “CCGATTAACATCAACAATTTCCCTGATGTTAATCGGGTCTTGATTCGCTTGACGCTGCTG”, the binding signal was found to be 4.63 z-score.

In turn, “CCGATTAACATCAAAAAACCCCTTGATGTTAATCGGGTCTTGATTCGCTTGACGCTGCTG” displayed a binding signal of 2.05 z-score.

“CCGATTAACATCACGGGGATTTCTGATGTTAATCGGGTCTTGATTCGCTTGACGCTGCTG” gave a binding signal of 5.27 z-score.

In the case of “CCGATTAACATCACTTTTTCCCCTGATGTTAATCGGGTCTTGATTCGCTTGACGCTGCTG”, the binding signal was 10.6 z-score.

Take “CCGATTAACATCAGCGGGAATCCTGATGTTAATCGGGTCTTGATTCGCTTGACGCTGCTG”: the binding signal was determined as 2.25 z-score.

As to “CCGATTAACATCAGATTTTCCCATGATGTTAATCGGGTCTTGATTCGCTTGACGCTGCTG”, the binding signal was determined as 5 z-score.

In turn, “CCGATTAACATCACCCTGGGAAATGATGTTAATCGGGTCTTGATTCGCTTGACGCTGCTG” returned a binding signal of 3.42 z-score.

Take “CCGATTAACATCAGGGGGACTAATGATGTTAATCGGGTCTTGATTCGCTTGACGCTGCTG”: the binding signal was 4.79 z-score.

With “CCGATTAACATCAAGGGGATCCCTGATGTTAATCGGGTCTTGATTCGCTTGACGCTGCTG”, the binding signal came out at 3.82 z-score.

In turn, “CCGATTAACATCACGGGATTCCCTGATGTTAATCGGGTCTTGATTCGCTTGACGCTGCTG” returned a binding signal of 2.93 z-score.

In turn, “CCGATTAACATCAGGGGGTTCTATGATGTTAATCGGGTCTTGATTCGCTTGACGCTGCTG” showed a binding signal of 2.36 z-score.

“CCGATTAACATCAAAAATCCCCTTGATGTTAATCGGGTCTTGATTCGCTTGACGCTGCTG” showed a binding signal of 4.34 z-score.

“CCGATTAACATCAAAAATACCCTTGATGTTAATCGGGTCTTGATTCGCTTGACGCTGCTG” returned a binding signal of 1.68 z-score.

As for “CCGATTAACATCAAAGCTTCCCCTGATGTTAATCGGGTCTTGATTCGCTTGACGCTGCTG”, the binding signal stood at 7.56 z-score.

In the case of “CCGATTAACATCAACTTCCCCCCTGATGTTAATCGGGTCTTGATTCGCTTGACGCTGCTG”, the binding signal was 9.16 z-score.

“CCGATTAACATCAGAAAATACCCTGATGTTAATCGGGTCTTGATTCGCTTGACGCTGCTG” showed a binding signal of 1.93 z-score.

The sequence “CCGATTAACATCAAAAAGACCCCTGATGTTAATCGGGTCTTGATTCGCTTGACGCTGCTG” showed a binding signal of 1.92 z-score.

As to “CCGATTAACATCAGGGAATCCCATGATGTTAATCGGGTCTTGATTCGCTTGACGCTGCTG”, the binding signal was 2.97 z-score.

Sequence “CCGATTAACATCAAGGGGTTTTCTGATGTTAATCGGGTCTTGATTCGCTTGACGCTGCTG” yielded a binding signal of 1.68 z-score.

For the sequence “CCGATTAACATCAAAGTCCCGGGTGATGTTAATCGGGTCTTGATTCGCTTGACGCTGCTG”, the binding signal turned out to be 1.85 z-score.

Take “CCGATTAACATCAGGGACTTTTATGATGTTAATCGGGTCTTGATTCGCTTGACGCTGCTG”: the binding signal stood at 1.97 z-score.

In the case of “CCGATTAACATCAGGCAACCCCCTGATGTTAATCGGGTCTTGATTCGCTTGACGCTGCTG”, the binding signal was 2.03 z-score.
